Assay results as given in PubChem BioAssay AID2315 (National Center for Advancing Translational Sciences (NCATS), 2010).
The campaign covered roughly 290,000 compounds. About 27,000 (9.3%) were called active. No stated cut-off is given here; in the data, active means inhibition mostly above about 28% (no sharp cut-off); inactive means mostly below about 43%. Only a selection was taken, and actives are over-represented in it overall.

assay: A qHTS for Small Molecule Inhibitors of Shiga Toxin; conditions: Vero cells, Shiga toxin protein synthesis inhibition reporter; at 38.7 µM, hits give high values; further: 0% is about no effect

| SMILES | inhibition |
| --- | --- |
| CC(C)c1ccc(NC2CCCN(C(=O)c3ccncc3)C2)cc1 (stereo unspecified) | -8.11% (inactive) |
| CCCCCc1c(C)nc(N2CCN(Cc3ccc4c(c3)OCO4)CC2)[nH]c1=O | 7.82% (inactive) |
| O=C(CNC(=O)c1cccs1)N/N=C/c1cccc(Br)c1 | -5.46% (inactive) |
| CCc1ccc2c(c1)C(c1ccc([N+](=O)[O-])cc1)=NNC(c1ccccc1)=N2 | 31.4% (inactive) |
| O=C1CCCc2nn(-c3ccccc3)nc21 | 54.6% (active) |
| COc1ccc(C(=O)NCc2nnc(SCC(=O)NC3=NCCS3)n2C)cc1 | -9.89% (inactive) |
| COc1ccc(OC)c(S(=O)(=O)n2c([N+](=O)[O-])cnc2C)c1 | -7.62% (inactive) |
| CCC(C)Sc1nnc(-c2c[nH]c3ccccc23)n1CCOC (stereo unspecified) | 11.2% (inactive) |
| O=C(O)C1CCCN1C1=NS(=O)(=O)c2ccccc21 (stereo unspecified) | -13.3% (inactive) |
| O=C(NCc1ccncc1)C(=O)NCC1OCCN1S(=O)(=O)c1ccc(Br)cc1 (stereo unspecified) | -17% (inactive) |
| Cc1ccc(OCCOc2cccc(/C=N/NC(N)=O)c2)cc1 | 56.6% (active) |
| COc1cc(/C=N\Nc2nc(-c3cccs3)c(NC(C)=O)s2)ccc1O | 34% (inactive) |
| O=C(NCc1cc(F)cc(C(F)(F)F)c1)C1CCC(=O)N(C2CCCC2)C1 (stereo unspecified) | 40.9% (inactive) |
| Cc1ccccc1/C=C\c1nc(O)c([N+](=O)[O-])c(=O)[nH]1 | -14.2% (inactive) |
| COc1ccc(N2CCN(C(=O)c3ccc4c(Cl)c5c(nc4c3)CCCC5)CC2)cc1 | -17.4% (inactive) |
| CCn1c(SCC(=O)N/N=C/c2ccncc2)nc2ccccc21 | -2.17% (inactive) |
| O=C(Cc1csc(Nc2nc(=S)[nH]c3ccccc23)n1)NCCCN1CCN(c2cccc(Cl)c2)CC1 | 15.7% (inactive) |
| Cc1ccc(O)c(CNc2nc3ccccc3n2C)c1 | 75.2% (active) |
| COCc1c(C(=O)N/N=C(\C)c2ccncc2)nnn1-c1nonc1N | -3.05% (inactive) |
| C=CCN(CC=C)C(=O)COC(=O)c1n[nH]c2ccccc12 | 10.1% (inactive) |
| O=C(COc1ccc(-c2ccccc2)cc1)NN=C1CCCC1 | -0.705% (inactive) |
| COc1ccccc1-c1cc(C(=O)NCCCn2ccnc2)no1 | 24.1% (inactive) |
| COc1ccc(CN2CCCC(N3CCc4ccccc4C3)C2)c(O)c1 (stereo unspecified) | -7.05% (inactive) |
| Cc1cccc(NC(=O)Cn2cc(C(=O)c3ccco3)c3ccccc32)c1 | -14.6% (inactive) |

| SMILES | inhibition |
| --- | --- |
| O=C(NC(=S)NC1CCCCC1)c1ccc(Cl)cc1 | -12.4% (inactive) |
| C/C(=N\NC(=O)Cc1ccc(Cl)cc1)c1ccccn1 | 13.2% (inactive) |
| CC1CCN(C(=O)CCc2nnc3ccc(NCc4ccco4)nn23)CC1 | 12.6% (inactive) |
| NS(=O)(=O)c1ccc(N=Nc2c(O)[nH]c3ccc(Br)cc23)cc1 | 58.5% (inactive) |
| Cc1ccc(C(=O)OCC(=O)NC(=O)Cc2ccccc2)c(O)c1 | -0.702% (inactive) |
| COc1ccccc1CNC(=O)C1CCN(C(=O)[C@@H]2Cc3ccccc3CN2)CC1 | 13.3% (inactive) |
| COc1ccc(NS(=O)(=O)c2cc(C(=O)Nc3ccccc3C(=O)O)ccc2C)cc1 | -9.69% (inactive) |
| CS/C(=C\C(=O)c1ccco1)Nc1ccccc1Cl | 53.1% (active) |
| O=C(Nc1ccc(F)cc1)C(=O)c1cn(CC(=O)N2CCOCC2)c2ccccc12 | 15.3% (inactive) |
| COc1ccc(C(=O)Nc2nncs2)c(OC)c1 | 62.3% (active) |
| O=C(CSc1nc2ccccc2c(=O)[nH]1)Nc1nc(-c2ccc(Br)cc2)cs1 | -26.5% (inactive) |
| O=C(CCn1nnnc1CN1CCOCC1)N1CCC(c2ccccc2Cl)C1 (stereo unspecified) | 11% (inactive) |
| CCc1c(C)c2ccc(OC3CCCCC3=O)cc2oc1=O (stereo unspecified) | 28% (inactive) |
| COc1ccc(NC(=O)N2CCCC(c3nc(-c4ccc(F)cc4)no3)C2)cc1 (stereo unspecified) | 96% (active) |
| Cc1cc(C)nc(S/C=C/C(=O)c2ccccc2)n1 | 159% (active) |
| Oc1ccc2nc(Cc3ccccc3)[nH]c2c1 | 54.8% (inactive) |
| Fc1cccc2ncnc(OCc3ccccc3)c12 | 5.51% (inactive) |
| O=C(c1ccccc1)N1CCN(C(=O)c2cc3nc(-c4ccccc4)cc(C(F)(F)F)n3n2)CC1 | 3.38% (inactive) |
| Cc1ccc(-n2c(C)cc(C(=O)CN3C(=O)C(=O)N(C4CCCC4)C3=O)c2C)cc1 | -11% (inactive) |
| S=C(NCCCc1ccccc1)Nc1ccc(Br)cc1 | 0.943% (inactive) |
| Cc1c(C(=O)NC(=S)NCc2cccnc2)oc2ccccc12 | -22.1% (inactive) |
| CC(C)CCN(C(=O)c1csnn1)C(C(=O)NC1CCCC1)c1ccccc1 (stereo unspecified) | -3.8% (inactive) |
| O=C1CC(c2ccccc2)=NN1c1ccc([N+](=O)[O-])cc1 | 55% (active) |
| Cc1nn(-c2ccccc2)c(C)c1C(=O)OCC(=O)NC(=O)NC1CCCCC1 | -5.78% (inactive) |

| SMILES | inhibition |
| --- | --- |
| Brc1ccccc1C1N=C(c2ccccc2)NO1 (stereo unspecified) | 85.7% (active) |
| COc1cccc(NC(=O)C(C)Oc2ccccc2)c1 (stereo unspecified) | -3.55% (inactive) |
| CC(C)NS(=O)(=O)c1ccc(OCC(=O)Nc2ccc3c(c2)OCCO3)cc1 | -9.12% (inactive) |
| Cc1csc(NC(=O)CSc2nc(=O)cc(N)n2-c2ccc(F)cc2)n1 | -2.89% (inactive) |
| CCOc1cc(C(=S)N2CCOCC2)ccc1OS(=O)(=O)c1ccc(Br)cc1 | 1.09% (inactive) |
| Cc1nn(CC(=O)Nc2nc3ccccc3s2)c(C)c1[N+](=O)[O-] | 26.1% (inactive) |
| CC(C)CNC(=O)C(=O)NCC(c1ccc2c(c1)OCO2)N1CCOCC1 (stereo unspecified) | -7.49% (inactive) |
| O=C(CN1CCN(CC(=O)Nc2ccc3c(c2)OCO3)CC1)Nc1ccc(F)cc1 | -14.4% (inactive) |
| COc1ccccc1N1CCN(C(=O)c2ccc(NC3=NC4CS(=O)(=O)CC4S3)cc2)CC1 (stereo unspecified) | -1.81% (inactive) |
| CN1OC(COC(=O)c2ccc(Cl)cc2)CC1c1ccccc1 (stereo unspecified) | 50.7% (active) |
| CCC(C(=O)OC)n1cnc2scc(-c3ccc(C)cc3)c2c1=O (stereo unspecified) | -4.36% (inactive) |
| COc1ccc(/C(C)=N\NC(=O)c2ccc(-c3ccccc3)cc2)c(F)c1 | 2.19% (inactive) |
| CO/N=C(\N)c1ccc([N+](=O)[O-])cc1 | -2.22% (inactive) |
| COc1ccc(Cc2nc(-c3ccccn3)no2)cc1OC | 56.5% (active) |
| COc1cccc(N(C(=O)C2COc3ccccc3O2)C(C(=O)NC2CCCCC2)c2ccc(O)cc2)c1 (stereo unspecified) | -2.98% (inactive) |
| O=C(NC(=S)Nc1ncccn1)c1ccccc1Br | 9.32% (inactive) |
| COc1ccc(NC(=O)Nc2cccc3cccnc23)cc1 | 79.2% (active) |
| C=CCn1c(C23CC4CC(CC(C4)C2)C3)n[nH]c1=S | -6.65% (inactive) |
| Cc1nn(-c2ccccc2)c(-n2cccc2)c1C(=O)O | -10.5% (inactive) |
| C=C(C)CSc1nnc(-c2ccc(C)cc2)n1N | 130% (active) |
| COc1cccc(NCCC(=O)c2cccc([N+](=O)[O-])c2)c1 | 67.3% (active) |
| O=S(=O)(O)c1nc2ccccc2n1Cc1ccc(Cl)cc1Cl | -6.41% (inactive) |
| O=C(Nc1ccc(S(=O)(=O)N2CCCCC2)cc1)C1CC(=O)N(c2ccc(F)cc2)C1 (stereo unspecified) | 29.9% (inactive) |
| COc1ccc(C2CC(c3cccs3)=NN2c2ccccc2)cc1 (stereo unspecified) | 83% (active) |

| SMILES | inhibition |
| --- | --- |
| CSc1nc2ccc(NC(=O)c3c(F)cccc3F)cc2s1 | 90.3% (active) |
| CCNc1nc(NCC)nc(N/N=C/c2ccc(O)c(OC)c2)n1 | -4.76% (inactive) |
| Cc1nc(N)nc(SCc2ccc([N+](=O)[O-])cc2)c1N | -4.97% (inactive) |
| CCCNC(=O)c1ccc(N2CCC3(CC2)CC(c2ccc(Cl)cc2)=NO3)c([N+](=O)[O-])c1 | 0.364% (inactive) |
| O=C(NCCCc1ccccc1)C(=O)c1c[nH]c2ccccc12 | 34.9% (inactive) |
| O=C(NCC(=O)N1CCN(c2ccccc2F)CC1)c1cccs1 | 26.2% (inactive) |
| CC/C(=N\NC(=O)c1c(C)nc2ccccn12)c1ccc(Cl)cc1 | -1.53% (inactive) |
| CC(C)N1CCc2c(sc(NC(=O)Cc3ccccc3)c2C#N)C1 | 2.11% (inactive) |
| C/[N+]([O-])=C\c1ccc([N+](=O)[O-])o1 | -7.77% (inactive) |
| O=C(CCN1C(=O)[C@@H]2Cc3ccccc3CN2C1=O)NCc1ccccc1 | -1.35% (inactive) |
| CN1/C(=C\C(=O)c2oc3ccccc3c2N)C(C)(C)c2ccccc21 | 14.5% (inactive) |
| Cc1ccccc1CSc1nnc(-c2ccccc2)c(=O)[nH]1 | -6.33% (inactive) |
| CSCCC(NS(=O)(=O)c1ccc(C)cc1)C(=O)N1CCCC1 (stereo unspecified) | -8.89% (inactive) |
| COc1ccc(C2=NS(=O)(=O)N(C)C(C(=O)N(C)Cc3ccccc3)=C2)cc1 | 0.266% (inactive) |
| CCOc1ccc(CNC(=O)CCC(=O)N2CCSc3ccccc32)cc1 | 5.1% (inactive) |
| Cc1ccsc1C(=O)N[C@@H](C)c1nnc2ccccn12 | -1.3% (inactive) |
| O=C(/C=C/c1ccc(Cl)cc1)NCCCn1ccnc1 | 63.2% (inactive) |
| CCCCOC(=O)c1[nH]c(C)c(C(=O)OC)c1C | 94.4% (active) |
| Clc1c(OCCCn2ccnc2)ccc2ccccc12 | 17.6% (inactive) |
| COC(=O)CSc1ncnc2c1cnn2-c1ccc(C)cc1C | -5.7% (inactive) |
| COCc1ccc(CN2CCC(Oc3ccc(C(=O)NCc4ccccn4)cc3)CC2)o1 | -9.34% (inactive) |
| COc1ccc(CNC(=O)C(C)NCc2ccccc2Cl)cc1 (stereo unspecified) | -9.04% (inactive) |
| Clc1cccc(N=C2NN=C(c3ccc4c(c3)OCCO4)CS2)c1 | 95.2% (active) |
| COc1cccc(-c2nc(CS(=O)(=O)CC(=O)NCCc3ccc(OC)c(OC)c3)c(C)o2)c1 | -8.6% (inactive) |
